Bioassay records (PubChem)
Shown are actives, neighbours in structure and some others; about 12% of the full set was active somewhere.
BAZ2B block – BAZ2B (human) inhibition. Q9UIF8. AlphaScreen BAZ2B-H3K14Ac peptide displacement. Potency, µM (series often up to 114 µM), for the others: at the highest dose activity change, negative = inhibition, actives largely listed as inhibitors. 4.4% of 360,000 active. AID 504333; note: potency is the fitted concentration of half-maximal effect; % is set by controls: 0 for no effect and ±100 for the full control effect; nearly all actives have a fitted effect of over 60% in size
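BAZ2B 50 nM plus b-H3(5-23)K14Ac 50 nM, PBS pH 7.4/0.01% Tween-20, 30 min RT; compound added (max 110 uM), 30 min RT; streptavidin donor/Ni-chelate acceptor beads 10 ug/mL final, 20 min dark; AlphaScreen read.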
PLK1 PBD inh – inhibitors of human PLK1 polo-box domain binding | P53350 | Plk1 PBD binding of FITC phosphopeptide, fluorescence polarization | 2.8% of 360,000 active | Potency, µM, for the others: max response, negative = inhibition, most hits filed as inhibitors; note: potency is the fitted concentration of half-maximal effect; series mostly up to about 57 µM; % is set by controls: 0 for no effect and ±100 for the full control effect; nearly all actives have a fitted effect of over 65% in size
HP1b chromo inh – HP1-beta chromodomain-methylated histone interaction inhibition. P83916. AlphaScreen HP1-beta / biotin-H3K9me3 peptide binding. Potency, µM (highest dose often 114 µM), for the others: at the top dose activity change, negative = inhibition, actives largely listed as inhibitors. 0.56% of 390,000 active. AID 540317; note: potency is the fitted concentration of half-maximal effect; nearly all actives have a fitted effect of over 70% in size
Target sequence (P83916 whole entry, looked up): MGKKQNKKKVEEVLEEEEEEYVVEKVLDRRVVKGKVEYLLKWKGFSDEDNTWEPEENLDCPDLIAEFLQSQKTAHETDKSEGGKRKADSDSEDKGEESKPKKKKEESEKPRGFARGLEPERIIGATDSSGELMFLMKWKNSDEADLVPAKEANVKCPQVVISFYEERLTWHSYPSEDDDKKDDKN
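Compound inhibition of the preformed complex between 50 nM HP1-beta and 50 nM biotinylated H3K9me3 peptide was read by AlphaScreen. Buffer was PBS pH 7.4 with 0.01% Tween-20. Incubations ran 30 min at room temperature, with 10 ug/mL donor/acceptor beads.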
JMJD2A Tudor inh – JMJD2A Tudor domain (human) inhibition. O75164. AlphaScreen JMJD2A-Tudor / H3K4me3 peptide binding. Potency, µM (top dose mostly 114 µM), without a hit: at the highest dose activity change, negative = inhibition, hits mostly inhibitors. 4.4% of 390,000 active; note: potency is the fitted concentration of half-maximal effect; % is set by controls: 0 for no effect and ±100 for the full control effect; nearly all actives have a fitted effect of over 50% in size
PI5P4K alpha inh – inhibitors of human PI5P4K alpha. P48426. PI5P4Kalpha enzyme, ADP-Glo luminescence, 60 min; stronger effect = lower value. max response, %. 1.2% of 330,000 active. AID 652105; active = max response of -50% or lower; inconclusive = between -30% and -50%; inactive = -30% or higher; note: value at the top dose of about 77 µM; % is set by controls: 0 for no effect and ±100 for the full control effect
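Enzyme plus substrate dispensed, test compounds pinned in, then ATP (5 microM final) added. After 60 min at RT, ADP-Glo reagent 1 for 45 min and reagent 2 for 30 min preceded luminescence imaging.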
G9a inh – inhibitors of human histone lysine methyltransferase G9a; 8.8% of 350,000 active; Potency, µM (highest dose often 102 µM), without a hit: at the highest dose activity, negative = inhibition, actives largely listed as inhibitors; G9a H3K9 monomethylation, AlphaScreen, 2 h; Q96KQ7; note: potency is the fitted concentration of half-maximal effect; % is set by controls: 0 for no effect and ±100 for the full control effect; nearly all actives have a fitted effect of over 75% in size
Target sequence (Q96KQ7 913-1193 limits assumed): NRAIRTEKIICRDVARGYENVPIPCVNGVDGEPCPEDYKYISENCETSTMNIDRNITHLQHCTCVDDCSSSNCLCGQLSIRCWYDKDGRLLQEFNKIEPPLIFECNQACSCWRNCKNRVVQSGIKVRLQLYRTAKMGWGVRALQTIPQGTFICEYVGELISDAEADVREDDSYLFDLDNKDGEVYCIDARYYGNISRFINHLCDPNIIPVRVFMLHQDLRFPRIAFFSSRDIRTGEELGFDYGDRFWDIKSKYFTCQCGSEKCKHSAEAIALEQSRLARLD
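Quantitative HTS format: methyltransferase activity on a biotin-tagged H3K9 peptide is measured by AlphaScreen, using a rabbit anti-monomethyl-H3K9 antibody with streptavidin donor and anti-IgG acceptor beads. Final levels are 20 nM enzyme, 500 nM peptide, 20 uM SAM; 2 h RT.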
An asterisk follows results filed as active; ? = inconclusive; . = no result given; [ ] = remark or other dose. Unless noted, calls come from the whole dose curve; as a rule, active = well fitted curve in the direction sought with a large enough effect; inconclusive = small, poorly fitted or top-dose-only effect, or another doubt; inactive = no such curve, though single readings can be large; an effect the other way counts as inactive or inconclusive.

SMILES	BAZ2B block	PLK1 PBD inh	HP1b chromo inh	JMJD2A Tudor inh	PI5P4K alpha inh	G9a inh
Cc1ccc(S(=O)(=O)NC(C)C(=O)N2CCOCCOCCOCCOCC2)cc1 (stereo unspecified)	6%	0%	36%	11%	-6	40µM*
O=CNc1cc(-c2ccc(C(=O)NC3CC3)cc2)cn2c(-c3ccc(F)cc3)cnc12	.	-18%	.	.	-28	.
CCOC(=O)C1=C(CNCc2ccccc2)NC(=O)NC1c1ccc(C)cc1 (stereo unspecified)	.	.	-5%	?	.	?
COCCNC(=O)c1cc(S(=O)(=O)N2CCCCC2)ccc1N1CCOCC1	?	-7%	24%	-4%	8	-44%
Cc1n[nH]c(=O)nc1N/N=C/c1ccco1	25µM*	-11%	14%	?	-1	-40%
COc1ccccc1C1=NNC(=NCc2ccccc2)SC1	-32%	-10%	-5%	-15%	-16	?
CSc1cccc(NC(=O)C2C3C=CC4(O3)C2C(=O)N(CCCN2CCOCC2)C4C(=O)NC2CCCCC2)c1 (stereo unspecified)	-21%	-14%	-9%	-17%	-1	45µM*
Cc1csc(Nc2ccc(Cl)cc2)n1	?	-11%	4%	-16%	0	45µM*
Fc1ccc(C2CCNCC2COc2ccc3c(c2)OCO3)cc1 (stereo unspecified)	?	-23%	?	?	1	50µM*
CCOC(=O)c1c(N)n(-c2ccc(N)cc2)c2nc3ccccc3nc12	-6%	27µM*	3%	-31%	-18	-7%
O=C1NN(c2ccccc2)C(=O)/C1=C/c1ccc(Sc2ccc(Cl)cc2)o1	-36%	3µM*	-8%[57 µM]	?	?	?
O=c1c2ccccc2sn1-c1ccc(S(=O)(=O)N2CCCC2)cc1	7.1µM*	1.1µM*	1.4µM*	11µM*	.	.
O=C(N=C1SCC(=O)N1c1ccccc1Cl)c1ccco1	-4%	-5%	36%	-24%	.	50µM*
COc1ccc(C2Nc3ccccc3C(=O)N2Cc2ccco2)cc1 (stereo unspecified)	.	.	13%[57 µM]	-17%[57.1 µM]	.	.
C=CCOc1ccccc1/C=c1\sc2nc(-c3oc4ccccc4c3C)nn2c1=O	.	-2%	30%	-3%	.	.
Cn1c(NN)nc2sc3c(c2c1=O)CC(C)(C)OC3	-4%	-7%	-10%	?	.	-31%[59 µM]
NC(=O)[C@@H]1CCNc2c(I)cc([N+](=O)[O-])cc2C(=O)N[C@@H](CCC(=O)O)C(=O)N[C@@H](CO)C(=O)N1	-38%	-17%	31%	-14%	2	10µM*
O=C(O)CCC(=O)Nc1ccc2c(c1)Cc1cc(NC(=O)CCC(=O)O)ccc1-2	?	?	3%	89µM*	-16	39%[0.501 µM]
Nc1ccc(-n2cnc3cc([N+](=O)[O-])ccc32)cc1	-6%	-4%	4%	-7%	4	5%[12.7 µM]
COc1cc(N/N=C/c2ccc(N(C)C)cc2)ncn1	-34%	3%	23%	-28%	-8	-5%
O=C1Nc2ccccc2/C1=C/c1ccccc1F	?	30µM*	4%	?	-12	4%
COc1cccc(/C=C2/NC(=O)N(CC(=O)Nc3ccc(C)cc3)C2=O)c1OCc1cccc(C(=O)O)c1	25µM*	?	?	?	-26	?
Cc1c(C(=O)Nc2ccccc2Br)oc2ccc(S(=O)(=O)N3CCCCCC3)cc12	2%	.	21%	?	.	1%[59 µM]
S=C(NCCCN1CCOCC1)N1CCN(c2cccc(Cl)c2)CC1	-21%	?	9%	-33%	-2	32µM*
O=C(CSc1ncn[nH]1)Nc1cc(S(=O)(=O)N2CCCC2)ccc1Cl	.	30µM*	18%	-18%	1	?
COc1ccc(NC(=S)N2CCN(C(c3ccccc3)c3ccccc3)CC2)cc1OC	?	-12%	-16%	?	9	-17%[59 µM]
Oc1ccccc1NCC(O)Cn1ccc2ccccc21 (stereo unspecified)	50µM*	?	-73%	2.8µM*	.	28µM*
